This passage reports inhibition results from PubChem BioAssay AID434961 (Broad Institute, 2010).

Out of some 7,700 compounds screened, about 15 (0.2%) were called active. Inconclusive results (about 6%) are left out. For the sample, actives were picked, then their nearest neighbours and some compounds at random. Unmarked numbers belong to inactive results.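 The calls were made as follows: active = more than half of replicate wells with inhibition above about 18% (limit read from the data, passing the limit was not always enough); inconclusive = exactly half of replicate wells above that limit; inactive = fewer than half of replicates above it.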

The target in this assay is Regulator of chromosome condensation (Homo sapiens) + GTP-binding nuclear protein Ran (Homo sapiens) + Importin subunit beta-1 (Homo sapiens) (UniProt P18754+P62826+Q14974). The experiment in a line: RanGTP/importin-beta interaction disruptors – biochemical, CFP-Ran/YFP-importin-beta FRET, RCC1, cell-free, primary screen (AID 434961).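 Also: 0% = DMSO wells and 100% inhibition = RanGDP control wells on each plate.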 The note with it: stronger effect = higher value, concentration not given here.
For the compound `C[C@@H]1CN([C@H](C)CO)C(=O)c2cc(NS(=O)(=O)c3ccccc3)ccc2O[C@@H](C)CCCCO[C@@H]1CN(C)Cc1ccc2c(c1)OCO2`, the inhibition was -2.27%.

For `C[C@H]1CCCCO[C@H](CN(C)C(=O)CCC(F)(F)F)[C@@H](C)CN([C@@H](C)CO)C(=O)c2cc(NC(=O)CCC(F)(F)F)ccc2O1`, the inhibition is 4.31%.

Consider `Cc1noc(C)c1S(=O)(=O)N(C)C[C@@H]1Oc2ccc(NC(=O)C3CCCCC3)cc2CC(=O)N([C@@H](C)CO)C[C@@H]1C`, for which the inhibition is -3.61%. With `C[C@@H]1CN([C@H](C)CO)C(=O)Cc2cc(N(C)C)ccc2O[C@H]1CN(C)Cc1ccc(C(F)(F)F)cc1` the figure was -0.721%; with `C[C@@H]1CN([C@@H](C)CO)C(=O)c2cc(NS(=O)(=O)c3cccs3)ccc2O[C@@H](C)CCCCO[C@@H]1CN(C)C`, -3.73%; with `C[C@@H]1CN([C@H](C)CO)C(=O)Cc2cc(NC(=O)Nc3ccccc3)ccc2O[C@@H]1CN(C)C(=O)Nc1ccc(C(F)(F)F)cc1`, -1.14%. With `CNC[C@H]1OCCCC[C@H](C)Oc2ccc(NS(=O)(=O)c3cccs3)cc2C(=O)N([C@@H](C)CO)C[C@@H]1C`, the inhibition is 1.28%. Regarding `C[C@H]1CN([C@@H](C)CO)C(=O)Cc2cc(NC(=O)Cc3cn(C)c4ccccc34)ccc2O[C@@H]1CN(C)C(=O)Nc1ccccc1`, the inhibition was 0.0312%.

For the compound `COc1ccccc1CN(C)C[C@H]1OCc2cn(nn2)CCCC(=O)N([C@H](C)CO)C[C@H]1C`, the inhibition was 3.38%. As for `COc1ccc(S(=O)(=O)Nc2ccc3c(c2)C(=O)N([C@@H](C)CO)C[C@@H](C)[C@@H](CN(C)S(=O)(=O)c2cccs2)O3)cc1`, the inhibition was -0.91%.

For the compound `C[C@@H]1CN([C@H](C)CO)C(=O)c2cc(NC(=O)Cc3ccccc3)ccc2O[C@@H]1CN(C)C(=O)NC1CCCCC1`, the inhibition was 1.32%. With `CC(C)NC(=O)Nc1ccc2c(c1)C(=O)N([C@H](C)CO)C[C@H](C)[C@@H](CN(C)Cc1ccc(C(=O)O)cc1)OCCCC[C@@H](C)O2` the figure was 2.11%. With `C[C@H](CO)N1C[C@H](C)[C@H](CN(C)CC2CC2)Oc2c(NC(=O)c3ccc(-c4nccs4)cc3)cccc2C1=O` the figure was -0.371%; with `COc1ccc(CN(C)C[C@@H]2Oc3c(NS(=O)(=O)c4cn(C)cn4)cccc3C(=O)N([C@H](C)CO)C[C@@H]2C)cc1`, -1.87%; with `C[C@@H]1CN([C@H](C)CO)C(=O)c2cc(NS(=O)(=O)c3cn(C)cn3)ccc2O[C@H]1CN(C)C(=O)Nc1ccc(F)cc1`, 9.51%.

As to `Cc1noc(C)c1S(=O)(=O)Nc1ccc2c(c1)CC(=O)N([C@H](C)CO)C[C@@H](C)[C@@H](CN(C)C(=O)NC(C)C)O2`, the inhibition was -4.94%. With `C[C@@H]1CCCCO[C@@H](CN(C)C(=O)CCC(F)(F)F)[C@H](C)CN([C@@H](C)CO)C(=O)c2cc(NC(=O)CCC(F)(F)F)ccc2O1` the figure was -1.98%; with `C[C@@H]1CN([C@H](C)CO)C(=O)Cc2cc(NS(=O)(=O)c3cn(C)cn3)ccc2O[C@H]1CN(C)CC1CC1`, 1.45%. As for `C[C@@H]1CN([C@@H](C)CO)C(=O)c2cccc(NS(=O)(=O)c3cccs3)c2O[C@@H]1CN(C)Cc1ccc(C(=O)O)cc1`, the inhibition is -3.95%. Turning to `Cc1ccc(S(=O)(=O)Nc2ccc3c(c2)CC(=O)N([C@H](C)CO)C[C@@H](C)[C@@H](CN(C)C(=O)Nc2c(C)noc2C)O3)cc1`, the inhibition is 1.18%. With `C[C@H]1CN([C@@H](C)CO)C(=O)c2cccc(NC(=O)c3cnccn3)c2O[C@@H]1CN(C)C(=O)Nc1ccccc1` the figure was -1.79%; with `C[C@H]1CCCCO[C@H](CN(C)C(=O)C2CCCCC2)[C@@H](C)CN([C@@H](C)CO)C(=O)c2cc(NS(=O)(=O)c3cccs3)ccc2O1`, 2.26%; with `C[C@@H]1CN([C@H](C)CO)C(=O)c2cc(NC(=O)c3ccncc3)ccc2O[C@@H](C)CCCCO[C@H]1CN(C)Cc1ccc(C(=O)O)cc1`, -0.563%. With `COc1ccc(NC(=O)Nc2ccc3c(c2)C(=O)N([C@H](C)CO)C[C@H](C)[C@@H](CN(C)C)O3)cc1` the figure was -2.6%; with `COc1ccc(CN(C)C[C@@H]2Oc3c(NS(=O)(=O)c4ccc(OC)cc4)cccc3C(=O)N([C@@H](C)CO)C[C@H]2C)cc1`, 0.462%; with `C[C@@H]1CCCCO[C@@H](CN(C)C(=O)Nc2cccc3ccccc23)[C@@H](C)CN([C@@H](C)CO)C(=O)c2cc(N(C)C)ccc2O1`, 2.86%. On to `Cc1noc(C)c1NC(=O)N(C)C[C@H]1Oc2c(NS(=O)(=O)c3ccccc3)cccc2C(=O)N([C@H](C)CO)C[C@@H]1C`, for which the inhibition is 4.19%. With `C[C@H]1CN([C@@H](C)CO)C(=O)CCCn2cc(nn2)CO[C@H]1CN(C)S(=O)(=O)c1ccc(Oc2ccccc2)nc1` the figure was 0.77%; with `C[C@@H]1CCCCO[C@@H](CN(C)Cc2ccccc2)[C@H](C)CN([C@@H](C)CO)C(=O)c2cc(NS(=O)(=O)c3ccccc3)ccc2O1`, 1.85%; with `C[C@@H]1CN([C@@H](C)CO)C(=O)c2cc(NS(=O)(=O)c3cccs3)ccc2O[C@@H]1CN(C)C(=O)Nc1ccc(F)cc1`, -0.701%.

Take `C[C@@H]1CN([C@H](C)CO)C(=O)c2cc(NC(=O)c3ccncc3)ccc2O[C@@H](C)CCCCO[C@H]1CN(C)S(=O)(=O)c1ccc(F)cc1`: the inhibition is 0.556%.

As for `COc1ccc(NC(=O)Nc2ccc3c(c2)C(=O)N([C@@H](C)CO)C[C@H](C)[C@H](CN(C)C)O3)cc1`, the inhibition was 4.32%. For `C[C@@H]1CCCCO[C@@H](CN(C)C(=O)C2CCCCC2)[C@@H](C)CN([C@@H](C)CO)C(=O)c2cc(NC(=O)Nc3ccccc3)ccc2O1`, the inhibition is -1.24%. Consider `COc1ccc(NC(=O)Nc2ccc3c(c2)C(=O)N([C@H](C)CO)C[C@@H](C)[C@@H](CN(C)S(=O)(=O)c2cn(C)cn2)O3)cc1`, for which the inhibition was 0.222%. As to `C[C@H]1CN([C@@H](C)CO)C(=O)c2cccc(NC(=O)C3CCOCC3)c2O[C@H]1CN(C)Cc1ccc(Oc2ccccc2)cc1`, the inhibition is 5.74%.

Usually inhibition stands for the relative decrease from the control value, in per cent.
